Test results reported in ChEMBL document CHEMBL3988442, “University of Dundee, Small-Polar-MMV Screening Library” (2021).
For some of these results: Results with a measured potency or affinity are listed apart.

What was measured:
Parameters in all cases: scale not given: direction of the effect not stated beside the values
[1] = molecular target: Protein translocase subunit SecA (Escherichia coli (strain K12)) (UniProt P10408); assay: Assay to Identify E. coli SecA ATPase Inhibitors; assay type: functional; conditions: 30 µM
Protein translocase subunit SecA (Escherichia coli (strain K12)), sequence (P10408 whole entry): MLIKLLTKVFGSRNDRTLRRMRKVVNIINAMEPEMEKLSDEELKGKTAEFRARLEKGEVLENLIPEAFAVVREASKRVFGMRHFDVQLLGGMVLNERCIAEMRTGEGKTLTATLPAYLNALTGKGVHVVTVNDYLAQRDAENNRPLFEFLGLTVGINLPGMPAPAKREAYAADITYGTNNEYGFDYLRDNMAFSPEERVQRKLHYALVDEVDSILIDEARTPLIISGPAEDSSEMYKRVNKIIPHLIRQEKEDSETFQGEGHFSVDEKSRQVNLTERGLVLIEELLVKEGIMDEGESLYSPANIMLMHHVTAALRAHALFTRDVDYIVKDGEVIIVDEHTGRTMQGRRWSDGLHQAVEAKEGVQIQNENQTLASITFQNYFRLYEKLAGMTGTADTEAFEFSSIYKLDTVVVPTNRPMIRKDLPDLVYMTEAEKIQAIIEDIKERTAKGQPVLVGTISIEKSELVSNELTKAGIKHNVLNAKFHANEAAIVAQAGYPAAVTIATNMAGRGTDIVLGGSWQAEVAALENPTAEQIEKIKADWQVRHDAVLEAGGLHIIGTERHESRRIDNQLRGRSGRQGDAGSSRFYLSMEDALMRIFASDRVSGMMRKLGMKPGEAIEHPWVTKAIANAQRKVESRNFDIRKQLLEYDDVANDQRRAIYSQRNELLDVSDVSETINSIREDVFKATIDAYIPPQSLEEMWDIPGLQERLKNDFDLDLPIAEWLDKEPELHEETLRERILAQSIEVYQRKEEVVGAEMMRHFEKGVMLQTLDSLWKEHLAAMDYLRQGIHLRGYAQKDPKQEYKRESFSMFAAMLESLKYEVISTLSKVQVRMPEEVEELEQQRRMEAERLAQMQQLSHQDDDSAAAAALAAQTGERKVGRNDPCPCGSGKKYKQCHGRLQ

[2] = molecular target: T1, Ubiquitin-activating enzyme e1, putative (Leishmania donovani (strain BPK282A1)) (UniProt E9BSI1); assay: Leishmania donovani Ubiquitin Activating Enzyme (LdE1); assay type: functional; conditions: 30 µM
T1 sequence (whole entry): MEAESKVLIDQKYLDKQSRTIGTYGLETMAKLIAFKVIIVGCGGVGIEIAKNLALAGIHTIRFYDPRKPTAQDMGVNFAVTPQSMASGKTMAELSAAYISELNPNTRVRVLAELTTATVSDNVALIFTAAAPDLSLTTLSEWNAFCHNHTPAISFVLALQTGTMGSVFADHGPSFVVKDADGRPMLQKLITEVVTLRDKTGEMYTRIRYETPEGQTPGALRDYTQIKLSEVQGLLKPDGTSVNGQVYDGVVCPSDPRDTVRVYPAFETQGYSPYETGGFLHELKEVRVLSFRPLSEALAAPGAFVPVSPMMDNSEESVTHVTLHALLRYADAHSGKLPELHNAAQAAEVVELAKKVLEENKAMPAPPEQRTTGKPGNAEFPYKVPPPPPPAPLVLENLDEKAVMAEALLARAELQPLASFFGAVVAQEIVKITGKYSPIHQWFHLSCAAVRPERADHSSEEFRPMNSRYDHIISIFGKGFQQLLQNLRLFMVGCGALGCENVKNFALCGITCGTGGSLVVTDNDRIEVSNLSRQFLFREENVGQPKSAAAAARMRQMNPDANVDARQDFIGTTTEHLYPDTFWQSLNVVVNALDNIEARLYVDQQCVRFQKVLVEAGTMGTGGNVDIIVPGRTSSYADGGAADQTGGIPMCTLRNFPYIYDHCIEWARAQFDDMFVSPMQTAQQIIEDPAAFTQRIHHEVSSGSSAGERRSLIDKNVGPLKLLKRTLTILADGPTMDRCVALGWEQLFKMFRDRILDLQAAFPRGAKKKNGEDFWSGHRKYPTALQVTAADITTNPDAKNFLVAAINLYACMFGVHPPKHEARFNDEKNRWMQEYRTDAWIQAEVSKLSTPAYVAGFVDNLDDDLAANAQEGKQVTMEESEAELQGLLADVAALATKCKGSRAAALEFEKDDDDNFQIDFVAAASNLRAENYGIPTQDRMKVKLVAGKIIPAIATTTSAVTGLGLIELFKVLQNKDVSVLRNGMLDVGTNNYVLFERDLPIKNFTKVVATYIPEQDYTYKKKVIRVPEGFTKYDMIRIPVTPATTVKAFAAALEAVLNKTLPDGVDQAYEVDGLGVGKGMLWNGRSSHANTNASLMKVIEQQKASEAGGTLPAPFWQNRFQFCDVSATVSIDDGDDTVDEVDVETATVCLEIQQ

[3] = molecular target: AMP-activated protein kinase, AMPK (Homo sapiens) (UniProt P54646+O43741+P54619+Q9UGJ0+Q9Y478+Q13131+Q9UGI9); assay: AMP-dependent Kinase enzyme assay. An in vitro enzyme assay that detects ADP turnover that is directly proportional to AMPK activity. This uses naive AMPK that is activated during the assay with MK-8722; assay type: functional; conditions: 30 µM
[4] = molecular target: Sialic acid-binding Ig-like lectin 9 (Homo sapiens) (UniProt Q9Y336); assay: Hs-Siglec9 ALPHAscreen SOP 20170721; conditions: 10 µM
Sialic acid-binding Ig-like lectin 9 (Homo sapiens), sequence (Q9Y336 whole entry): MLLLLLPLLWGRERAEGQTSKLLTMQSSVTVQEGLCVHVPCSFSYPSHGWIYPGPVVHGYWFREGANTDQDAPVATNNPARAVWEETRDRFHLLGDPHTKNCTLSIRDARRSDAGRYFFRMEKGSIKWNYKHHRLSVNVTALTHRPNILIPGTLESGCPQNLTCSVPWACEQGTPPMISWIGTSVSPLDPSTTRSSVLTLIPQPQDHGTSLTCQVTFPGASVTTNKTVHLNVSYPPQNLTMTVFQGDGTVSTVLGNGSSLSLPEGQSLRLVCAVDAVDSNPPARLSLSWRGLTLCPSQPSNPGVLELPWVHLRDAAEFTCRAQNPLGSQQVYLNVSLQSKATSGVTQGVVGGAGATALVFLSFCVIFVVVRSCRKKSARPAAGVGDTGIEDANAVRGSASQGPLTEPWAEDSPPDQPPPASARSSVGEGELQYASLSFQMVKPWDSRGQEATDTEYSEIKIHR

[5] = tested on: Trypanosoma cruzi; assay: Trypanosoma cruzi phosphomannomutase and mannose-1-phosphate guanylyltransferase assay; assay type: functional; conditions: 10 µM
[6] = molecular target: T2, Arginase-2, mitochondrial (Homo sapiens) (UniProt P78540); assay: in vitro enzyme assay to detect the production of urea directly proportional to the activity of Arginase II; assay type: functional; conditions: 33.3 µM; further: in the data most compounds retested in dose-response had high values
T2 sequence (whole entry): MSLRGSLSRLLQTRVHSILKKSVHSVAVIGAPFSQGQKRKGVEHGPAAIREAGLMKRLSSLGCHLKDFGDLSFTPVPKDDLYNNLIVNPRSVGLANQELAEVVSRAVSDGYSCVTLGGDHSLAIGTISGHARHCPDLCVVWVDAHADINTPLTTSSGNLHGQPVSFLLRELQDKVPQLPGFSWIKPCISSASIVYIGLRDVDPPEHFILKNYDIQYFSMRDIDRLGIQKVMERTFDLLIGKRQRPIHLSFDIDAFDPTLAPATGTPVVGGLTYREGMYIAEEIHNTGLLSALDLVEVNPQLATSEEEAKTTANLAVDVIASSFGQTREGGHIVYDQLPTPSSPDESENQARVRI

[7] = molecular target: T3, Proteasome subunit beta (Trypanosoma cruzi) (UniProt O96673); assay: Trypanosoma cruzi proteasome chymotrypsin-like activity (TcProtChymo) assay.; further: in the data most compounds retested in dose-response had high values; assay type: functional; conditions: 9.37 µM
T3 sequence (whole entry): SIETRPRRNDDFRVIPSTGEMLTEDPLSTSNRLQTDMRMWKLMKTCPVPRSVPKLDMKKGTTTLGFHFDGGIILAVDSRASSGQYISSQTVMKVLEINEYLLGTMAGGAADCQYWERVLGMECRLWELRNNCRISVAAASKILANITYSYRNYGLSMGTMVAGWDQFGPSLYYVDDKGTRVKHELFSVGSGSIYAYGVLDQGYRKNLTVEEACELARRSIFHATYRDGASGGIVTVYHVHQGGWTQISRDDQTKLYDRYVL

[8] = organism: Homo sapiens; assay: To identify inhibition of the IFN signalling (Jak-Stat) pathway via expression of an eGFP reporter gene under the control of an IFN-stimulated response element (ISRE) containing MxA promoter.; assay type: functional; conditions: 30 µM
[9] = molecular target: T4, Tyrosyl-tRNA synthetase, putative (Trypanosoma cruzi (strain CL Brener)) (UniProt Q4DSP6); assay: Trypanosoma cruzi tyrosyl tRNA synthetase (TcYRS) _High Tyrosine SOP; assay type: functional; conditions: 30 µM; further: in the data most compounds retested in dose-response had high values
T4 sequence (whole entry): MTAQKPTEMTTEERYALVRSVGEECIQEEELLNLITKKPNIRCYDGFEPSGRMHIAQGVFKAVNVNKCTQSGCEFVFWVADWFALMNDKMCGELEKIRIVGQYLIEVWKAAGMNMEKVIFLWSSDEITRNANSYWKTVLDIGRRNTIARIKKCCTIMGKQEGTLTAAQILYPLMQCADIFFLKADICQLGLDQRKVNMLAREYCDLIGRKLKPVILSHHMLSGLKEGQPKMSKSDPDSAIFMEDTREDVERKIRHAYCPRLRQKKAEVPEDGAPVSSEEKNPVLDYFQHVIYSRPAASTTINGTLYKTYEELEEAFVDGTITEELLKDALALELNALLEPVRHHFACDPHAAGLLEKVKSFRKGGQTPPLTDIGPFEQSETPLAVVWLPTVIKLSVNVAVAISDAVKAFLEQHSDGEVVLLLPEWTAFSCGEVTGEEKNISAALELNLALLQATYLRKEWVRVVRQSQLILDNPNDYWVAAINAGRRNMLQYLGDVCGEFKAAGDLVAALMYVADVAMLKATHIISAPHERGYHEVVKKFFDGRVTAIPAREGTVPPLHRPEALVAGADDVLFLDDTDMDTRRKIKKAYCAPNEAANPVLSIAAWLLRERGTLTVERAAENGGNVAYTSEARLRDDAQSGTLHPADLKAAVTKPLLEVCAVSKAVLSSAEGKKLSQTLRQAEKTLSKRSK

[10] = molecular target: T4, Tyrosyl-tRNA synthetase, putative (Trypanosoma cruzi (strain CL Brener)); assay: Trypanosoma cruzi tyrosyl tRNA synthetase (TcYRS) SOP; assay type: functional; conditions: 30 µM
[11] = molecular target: Chromo domain-containing protein 1 (Saccharomyces cerevisiae (strain ATCC 204508 / S288c) (Baker's yeast)) (UniProt P32657); assay: ScCHD-1 Enzyme Inhibition Assay; assay type: functional; conditions: 30 µM; further: in the data most compounds retested in dose-response had high values
Chromo domain-containing protein 1 (Saccharomyces cerevisiae (strain ATCC 204508 / S288c) (Baker's yeast)), sequence (P32657 whole entry, the tested form may be a part): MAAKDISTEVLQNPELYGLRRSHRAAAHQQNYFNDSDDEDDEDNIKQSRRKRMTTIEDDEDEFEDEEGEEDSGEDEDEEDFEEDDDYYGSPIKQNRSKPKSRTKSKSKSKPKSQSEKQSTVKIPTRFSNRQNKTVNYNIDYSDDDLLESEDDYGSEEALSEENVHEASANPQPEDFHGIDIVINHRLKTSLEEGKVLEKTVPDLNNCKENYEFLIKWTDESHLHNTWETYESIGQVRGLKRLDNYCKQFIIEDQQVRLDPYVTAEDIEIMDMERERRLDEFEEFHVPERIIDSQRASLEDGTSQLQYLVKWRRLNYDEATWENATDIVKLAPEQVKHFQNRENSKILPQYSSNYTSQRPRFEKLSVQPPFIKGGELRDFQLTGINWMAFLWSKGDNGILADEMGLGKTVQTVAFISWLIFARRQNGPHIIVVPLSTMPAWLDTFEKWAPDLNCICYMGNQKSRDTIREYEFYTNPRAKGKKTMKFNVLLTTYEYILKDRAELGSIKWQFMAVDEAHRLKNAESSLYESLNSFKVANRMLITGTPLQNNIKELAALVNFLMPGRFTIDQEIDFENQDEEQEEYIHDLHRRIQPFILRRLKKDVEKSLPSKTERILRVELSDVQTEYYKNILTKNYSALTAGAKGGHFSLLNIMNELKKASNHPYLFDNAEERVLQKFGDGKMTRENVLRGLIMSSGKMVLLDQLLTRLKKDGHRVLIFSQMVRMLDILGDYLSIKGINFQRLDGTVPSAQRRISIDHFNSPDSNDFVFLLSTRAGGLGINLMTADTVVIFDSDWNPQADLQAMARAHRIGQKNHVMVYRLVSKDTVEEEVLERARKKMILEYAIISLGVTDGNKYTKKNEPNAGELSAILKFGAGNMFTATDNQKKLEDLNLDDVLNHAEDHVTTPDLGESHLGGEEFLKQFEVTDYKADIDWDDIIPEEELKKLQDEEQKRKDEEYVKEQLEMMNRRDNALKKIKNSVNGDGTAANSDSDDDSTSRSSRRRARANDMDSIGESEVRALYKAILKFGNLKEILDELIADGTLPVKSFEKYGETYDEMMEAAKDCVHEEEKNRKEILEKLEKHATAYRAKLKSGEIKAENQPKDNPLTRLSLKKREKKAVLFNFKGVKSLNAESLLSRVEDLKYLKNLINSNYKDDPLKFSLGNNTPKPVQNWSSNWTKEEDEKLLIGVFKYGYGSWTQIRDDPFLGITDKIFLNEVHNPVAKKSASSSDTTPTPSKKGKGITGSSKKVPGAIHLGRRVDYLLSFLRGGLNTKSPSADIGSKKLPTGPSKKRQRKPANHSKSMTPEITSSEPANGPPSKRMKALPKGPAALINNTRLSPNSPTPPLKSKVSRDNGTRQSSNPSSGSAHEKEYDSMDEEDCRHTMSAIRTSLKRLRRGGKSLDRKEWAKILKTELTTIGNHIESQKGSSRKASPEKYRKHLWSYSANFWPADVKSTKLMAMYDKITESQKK

| Structure (SMILES) | Percent Effect [1] [%] | Percent Effect [2] [%] | Percent Effect [3] [%] | Percent Effect [4] [%] | Percent Effect [5] [%] | Percent Effect [6] [%] | Percent Effect [7] [%] | Percent Effect [8] [%] | Percent Effect [9] [%] | Percent Effect [10] [%] | Percent Effect [11] [%] |
| --- | --- | --- | --- | --- | --- | --- | --- | --- | --- | --- | --- |
| O=C(Nc1cnccn1)[C@@H]1COC[C@H]2CN(C3CCCC3)C[C@H]21 | -8.34 | 13.5 | -5.42 | 16.7 | 3.91 | 3.33 | 3.97 | -6.67 | 6.93 | 11 | -4.69 |
| Cc1nc(N2CCOCC2)nc2c1CCN(C(=O)NC1CCCC1)CC2 | -0.181 | 6.67 | -1.67 | -6.84 | -11 | -6.16 | 19.2 | 0.0839 | -2.12 | 0 | -10.6 |
| CC(C)Cc1ccc(S(=O)(=O)Nc2ccc(=O)n(C)c2)cc1 | -3.52 | 25.3 | -59.7 | -2.55 | 3.31 | 0 | 15.5 | 69 | 6.4 | 21.5 | -7.97 |
| Cc1cc(C)n(C2CCCN(C(=O)Cc3csc(C)n3)C2)n1 (stereo not given) | -3.62 | 0 | -2.28 | 17.5 | 6.7 | 1.9 | 4.34 | -6.53 | 4.43 | -3.8 | -6.83 |
| CN1CCc2c(C#N)c(NCc3ccco3)n3cnnc3c2C1 | -7.61 | 15.8 | 0.706 | 6.25 | 1.07 | 0 | 14.5 | -6.85 | 4.25 | 15.6 | -17.9 |
| CCN1CC2(CC1=O)CN(Cc1cnn(C)c1)CCN(C(=O)C(C)C)C2 (stereo not given) | -6.68 | 5.41 | 0.933 | -1.78 | -1.17 | -1.67 | 7.52 | 8.39 | 7.92 | 6.1 | 2.63 |
| O=C(NCCNc1ncccn1)C1CCN(C(=O)C2CC2)CC1 | -2.16 | 13.5 | 5.28 | -1.97 | -4.55 | 5.36 | 0.718 | 13.2 | 6.93 | 13.4 | 3.86 |
| CC(C(=O)NCCCn1ccnc1)n1cc(Br)cn1 (stereo not given) | -3.65 | 2.6 | -2.79 | 7.47 | 3.83 | -33.1 | 10.7 | -6.92 | 7.53 | 18.5 | -2 |
| COc1ccccc1CC(=O)N1CCC(NCc2cccnc2)CC1 | -3.89 | 16.2 | -2.91 | -2.63 | -9.01 | -0.924 | 7.18 | 3.6 | 3.96 | 3.66 | -3.87 |
| CC(C)(C)c1noc(CN2CCN(C(=O)c3cccs3)CC2)n1 | -2.39 | 10.4 | 4.2 | -5.86 | -4.68 | 4.27 | 10.3 | 19.4 | 7.77 | 14.6 | -7.8 |
| O=C(C1CC=CC1)N1C[C@@H]2[C@@H](C1)OCC(=O)N2Cc1cccnc1 | -2.28 | -2.6 | 12.1 | 3.67 | 0.888 | -3.23 | 0.87 | 15 | 2.12 | 6.41 | -4.72 |
| O=C(CSC1=NS(=O)(=O)c2cc(F)ccc2N1)Nc1cccc(Cl)c1 | -1.88 | -39 | 1.02 | -0.207 | 2.86 | -0.645 | 21.1 | 26.7 | -10.6 | -8.97 | -11.3 |
| CCC1CN(CCNC(C)=O)CCN1CCOC (stereo not given) | -0.705 | 16.2 | -10.5 | -8.99 | -2.74 | -4.81 | 18.2 | 5.73 | 7.39 | 13.6 | -5.61 |
| Cc1cc(S(=O)(=O)N2CCC(S(C)(=O)=O)CC2)ccc1F | -4.08 | 5.2 | 6.02 | 4.37 | -0.493 | 8.39 | -2.96 | 14.6 | 4.23 | 11.5 | -5.25 |
| O=S(=O)(c1cccs1)N1CCCn2cnc(CN3CCCC3)c2C1 | -4.49 | 10.7 | -0.197 | 0.986 | -3.48 | -60.4 | 13.8 | 7.16 | 4.17 | 12.5 | -7.45 |
| CCS(=O)(=O)N1CCC[C@]2(C(=O)N(C)C)CN(c3ncccn3)C[C@@H]2C1 | 2.18 | 10.7 | 3.9 | 3.64 | 0.193 | -53.9 | 7.52 | -10.8 | 3.12 | 22.5 | -10.2 |
| Nc1nccc(NCc2cc3n(n2)CCCN(C(=O)C2CCC2)C3)n1 | -4.85 | 8.22 | 2.89 | 2.05 | -0.794 | -3.59 | 14.5 | 9.88 | 4.17 | 11.1 | -0.468 |
| CN(C)c1cncc(C2CCN(C(=O)CO)CC2)n1 | -3.4 | 6.76 | 7.38 | 5.95 | 0.198 | 2.55 | 10.8 | 22 | 4.3 | 9.09 | -10.6 |
| CCc1nnc2n1CCN(C(=O)c1cc3cc(F)ccc3[nH]1)C2 | -3.51 | 0 | 21 | 11.1 | 4.68 | -1.78 | 2.37 | -24.4 | 7.77 | 24.4 | -11.3 |
| Cc1cnn(CC2CCCN2C(=O)CCc2c(C)noc2Cl)c1 (stereo not given) | -2.86 | -2.63 | 5.68 | -4.15 | 7.11 | 4.73 | 13.5 | -23.3 | 5.32 | 5.2 | 1.72 |
